# Assay results taken from PubChem BioAssay AID1159580 (chemical genetic matrix, 2015).
# Hit rate of the full screen: of about 5,500 compounds, about 2,000 (36%) were called active. Inconclusive results (about 18%) are left out. The list shows a part of the results. Values without a mark were called inactive. Rule as the data show it: active = normalized growth mostly below about 0.91 (no sharp cut-off); inconclusive = no clear call, values can overlap the other calls; inactive = mostly above about 0.92.
# Test: chemical genetic growth profiling, strain panel (AID 1159580);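 also: tested at 20 µM; growth read once vehicle control cultures reached saturation at 30 °C; 1 = growth at the plate median or of vehicle wells; lower values mean less growth of the strain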
# Conditions: growth OD
smiles,measurement,setting,value
CC1(C)C2CC[C@]3(C)C(C(=O)C=C4[C@H]5C[C@@](C)(C(=O)O)CC[C@]5(C)CC[C@]43C)[C@@]2(C)CC[C@@H]1O (some centres not stated),normalized growth,"S. cerevisiae deletion strains, locus YJR075W, strain HOC1, active compounds read low",1.05
same,normalized growth,"S. cerevisiae deletion strains, locus YKL009W, strain mrt4, active compounds read low",0.921
same,normalized growth,"S. cerevisiae deletion strains, locus YKL068W, active compounds read low",1.02
same,normalized growth,"S. cerevisiae deletion strains, locus YKL085W, strain MDH1 (second series), active compounds read low",1.02
same,normalized growth,"S. cerevisiae deletion strains, locus YKL085W, strain MDH1, active compounds read low",1.02
same,normalized growth,"S. cerevisiae deletion strains, locus YKL160W, strain elf1, active compounds read low",0.95
same,normalized growth,"S. cerevisiae deletion strains, locus YKL190W, strain CNB1, active compounds read low",1.04
same,normalized growth,"S. cerevisiae deletion strains, locus YKR001C, strain vps1, active compounds read low",0.996
same,normalized growth,"S. cerevisiae deletion strains, locus YKR026C, strain gcn3, active compounds read low",1.03
same,normalized growth,"S. cerevisiae deletion strains, locus YKR091W, strain srl3, active compounds read low",1.01
same,normalized growth,"S. cerevisiae deletion strains, locus YLL001W, strain dnm1, active compounds read low",0.867 (active)
same,normalized growth,"S. cerevisiae deletion strains, locus YLL026W, active compounds read low",0.979
same,normalized growth,"S. cerevisiae deletion strains, locus YLL041C, strain sdh2, active compounds read low",1.01
same,normalized growth,"S. cerevisiae deletion strains, locus YLR027C, strain aat2, active compounds read low",0.899 (active)
same,normalized growth,"S. cerevisiae deletion strains, locus YLR039C, strain RIC1, active compounds read low",1.1
same,normalized growth,"S. cerevisiae deletion strains, locus YLR058C, strain SHM2, active compounds read low",1.03
same,normalized growth,"S. cerevisiae deletion strains, locus YLR102C, strain apc9, active compounds read low",1.01
same,normalized growth,"S. cerevisiae deletion strains, locus YLR113W, strain HOG1, active compounds read low",1.01
same,normalized growth,"S. cerevisiae deletion strains, locus YLR221C, strain rsa3, active compounds read low",0.917
same,normalized growth,"S. cerevisiae deletion strains, locus YLR258W, strain gsy2, active compounds read low",0.953
same,normalized growth,"S. cerevisiae deletion strains, locus YLR262C, strain YPT6 (second series), active compounds read low",0.702 (active)
same,normalized growth,"S. cerevisiae deletion strains, locus YLR262C, strain YPT6, active compounds read low",1.04
same,normalized growth,"S. cerevisiae deletion strains, locus YLR268W, strain sec22, active compounds read low",0.944
same,normalized growth,"S. cerevisiae deletion strains, locus YLR320W, strain mms22, active compounds read low",0.871 (active)
same,normalized growth,"S. cerevisiae deletion strains, locus YLR330W, strain CHS5, active compounds read low",1.04
same,normalized growth,"S. cerevisiae deletion strains, locus YLR342W, strain FKS1 (second series), active compounds read low",1.03
same,normalized growth,"S. cerevisiae deletion strains, locus YLR342W, strain FKS1, active compounds read low",1.01
same,normalized growth,"S. cerevisiae deletion strains, locus YLR357W, strain rsc2, active compounds read low",1.05
same,normalized growth,"S. cerevisiae deletion strains, locus YLR370C, strain arc18, active compounds read low",1.01
same,normalized growth,"S. cerevisiae deletion strains, locus YLR371W, strain rom2, active compounds read low",1
same,normalized growth,"S. cerevisiae deletion strains, locus YLR384C, strain iki3, active compounds read low",1.02
same,normalized growth,"S. cerevisiae deletion strains, locus YLR418C, strain cdc73, active compounds read low",1.03
same,normalized growth,"S. cerevisiae deletion strains, locus YML016C, strain PPZ1, active compounds read low",1.05
same,normalized growth,"S. cerevisiae deletion strains, locus YML032C, strain rad52, active compounds read low",0.991
same,normalized growth,"S. cerevisiae deletion strains, locus YML120C, strain ndi1, active compounds read low",0.993
same,normalized growth,"S. cerevisiae deletion strains, locus YML124C, strain tub3, active compounds read low",1.02
same,normalized growth,"S. cerevisiae deletion strains, locus YMR058W, strain fet3, active compounds read low",0.984
same,normalized growth,"S. cerevisiae deletion strains, locus YMR078C, strain ctf18, active compounds read low",1.01
same,normalized growth,"S. cerevisiae deletion strains, locus YMR125W, strain sto1, active compounds read low",1.02
same,normalized growth,"S. cerevisiae deletion strains, locus YMR129W, active compounds read low",1.01
same,normalized growth,"S. cerevisiae deletion strains, locus YMR205C, strain PFK2, active compounds read low",0.843 (active)
same,normalized growth,"S. cerevisiae deletion strains, locus YMR223W, strain ubp8, active compounds read low",0.994
same,normalized growth,"S. cerevisiae deletion strains, locus YMR231W, strain pep5, active compounds read low",0.984
same,normalized growth,"S. cerevisiae deletion strains, locus YMR263W, strain SAP30, active compounds read low",1.03
same,normalized growth,"S. cerevisiae deletion strains, locus YMR307W, strain GAS1, active compounds read low",1.02
same,normalized growth,"S. cerevisiae deletion strains, locus YNL067W, strain RPL9B, active compounds read low",0.98
same,normalized growth,"S. cerevisiae deletion strains, locus YNL071W, strain lat1, active compounds read low",0.603 (active)
same,normalized growth,"S. cerevisiae deletion strains, locus YNL128W, strain TEP1, active compounds read low",1.04
same,normalized growth,"S. cerevisiae deletion strains, locus YNL153C, strain GIM3, active compounds read low",0.982
same,normalized growth,"S. cerevisiae deletion strains, locus YNL183C, strain NPR1, active compounds read low",0.946
same,normalized growth,"S. cerevisiae deletion strains, locus YNL209W, strain ssb2, active compounds read low",0.971
same,normalized growth,"S. cerevisiae deletion strains, locus YNL233W, strain BNI4, active compounds read low",1.03
same,normalized growth,"S. cerevisiae deletion strains, locus YNL248C, strain rpa49, active compounds read low",0.926
same,normalized growth,"S. cerevisiae deletion strains, locus YNL250W, strain rad50, active compounds read low",1.01
same,normalized growth,"S. cerevisiae deletion strains, locus YNL271C, strain bni1, active compounds read low",1.01
same,normalized growth,"S. cerevisiae deletion strains, locus YNL298W, strain CLA4, active compounds read low",0.965
same,normalized growth,"S. cerevisiae deletion strains, locus YNL307C, strain MCK1, active compounds read low",1.02
same,normalized growth,"S. cerevisiae deletion strains, locus YNL322C, strain KRE1 (second series), active compounds read low",1.01
same,normalized growth,"S. cerevisiae deletion strains, locus YNL322C, strain KRE1, active compounds read low",1.05
same,normalized growth,"S. cerevisiae deletion strains, locus YNR049C, strain mso1, active compounds read low",1.01
same,normalized growth,"S. cerevisiae deletion strains, locus YNR052C, strain pop2, active compounds read low",0.999
same,normalized growth,"S. cerevisiae deletion strains, locus YOL006C, strain TOP1, active compounds read low",1.09
same,normalized growth,"S. cerevisiae deletion strains, locus YOL012C, strain htz1",1.33
same,normalized growth,"S. cerevisiae deletion strains, locus YOL147C, strain pex11, active compounds read low",1.02
same,normalized growth,"S. cerevisiae deletion strains, locus YOR001W, strain rrp6, active compounds read low",1.01
same,normalized growth,"S. cerevisiae deletion strains, locus YOR061W, strain CKA2, active compounds read low",1.04
same,normalized growth,"S. cerevisiae deletion strains, locus YOR069W, strain VPS5, active compounds read low",1.04
same,normalized growth,"S. cerevisiae deletion strains, locus YOR070C, strain gyp1, active compounds read low",0.905 (active)
same,normalized growth,"S. cerevisiae deletion strains, locus YOR080W, strain dia2, active compounds read low",1.02
same,normalized growth,"S. cerevisiae deletion strains, locus YOR083W, strain WHI5, active compounds read low",0.915
same,normalized growth,"S. cerevisiae deletion strains, locus YOR106W, strain vam3, active compounds read low",0.76 (active)
same,normalized growth,"S. cerevisiae deletion strains, locus YOR136W, strain idh2, active compounds read low",1.01
same,normalized growth,"S. cerevisiae deletion strains, locus YOR144C, strain elg1, active compounds read low",1.02
same,normalized growth,"S. cerevisiae deletion strains, locus YOR184W, strain ser1, active compounds read low",0.898
same,normalized growth,"S. cerevisiae deletion strains, locus YOR231W, strain MKK1, active compounds read low",1
same,normalized growth,"S. cerevisiae deletion strains, locus YOR265W, strain rbl2, active compounds read low",0.995
same,normalized growth,"S. cerevisiae deletion strains, locus YOR270C, strain vph1, active compounds read low",0.638 (active)
same,normalized growth,"S. cerevisiae deletion strains, locus YOR290C, strain snf2, active compounds read low",0.944
same,normalized growth,"S. cerevisiae deletion strains, locus YOR316C, strain cot1, active compounds read low",1.01
same,normalized growth,"S. cerevisiae deletion strains, locus YPL051W, strain arl3, active compounds read low",0.892 (active)
same,normalized growth,"S. cerevisiae deletion strains, locus YPL055C, strain LGE1, active compounds read low",1.05
same,normalized growth,"S. cerevisiae deletion strains, locus YPL078C, strain atp4, active compounds read low",0.869 (active)
same,normalized growth,"S. cerevisiae deletion strains, locus YPL106C, strain sse1, active compounds read low",1.17 [resistant] (active)
same,normalized growth,"S. cerevisiae deletion strains, locus YPL240C, strain hsp82, active compounds read low",0.97
same,normalized growth,"S. cerevisiae deletion strains, locus YPL241C, strain CIN2, active compounds read low",1.05
same,normalized growth,"S. cerevisiae deletion strains, locus YPL256C, strain CLN2, active compounds read low",1.03
same,normalized growth,"S. cerevisiae deletion strains, locus YPR119W, strain clb2, active compounds read low",1.02
same,normalized growth,"S. cerevisiae deletion strains, locus YPR141C, strain kar3, active compounds read low",1.02
same,normalized growth,"S. cerevisiae deletion strains, locus YPR163C, strain tif3, active compounds read low",1.02
same,normalized growth,"S. cerevisiae deletion strains, locus YPR167C, strain met16, active compounds read low",1.02
same,normalized growth,"S. cerevisiae deletion strains, strain wtn01, active compounds read low",0.976
same,normalized growth,"S. cerevisiae strains, strain wild type, active compounds read low",1.02
